# Measured values taken from PubChem BioAssay AID504332 (National Center for Advancing Translational Sciences (NCATS), 2011).
# In all, about 350,000 compounds went through this assay and about 31,000 (8.9%) were called active. Inconclusive results (about 15%) are left out. Calls come from the whole dose curve; as a rule, active = well fitted inhibition curve with a large enough effect; inconclusive = small, poorly fitted or top-dose-only effect; inactive = no such curve, though single readings can be large or run the other way. Only a selection was taken, and actives are over-represented in it overall. Where a structure was tested more than once in an assay, its records may differ in their call.
# Target: Histone-lysine N-methyltransferase EHMT2 (Homo sapiens) (UniProt Q96KQ7)
# Sequence (Q96KQ7 913-1193 limits assumed): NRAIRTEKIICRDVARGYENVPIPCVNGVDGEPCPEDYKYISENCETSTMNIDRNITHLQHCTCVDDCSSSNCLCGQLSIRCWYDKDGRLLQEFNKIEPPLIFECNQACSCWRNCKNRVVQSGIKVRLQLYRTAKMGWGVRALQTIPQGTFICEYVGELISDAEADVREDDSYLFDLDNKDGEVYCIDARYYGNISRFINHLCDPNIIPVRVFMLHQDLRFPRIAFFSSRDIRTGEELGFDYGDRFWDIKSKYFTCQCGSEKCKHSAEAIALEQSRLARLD
# Experiment: qHTS Assay for Inhibitors of Histone Lysine Methyltransferase G9a; note: nearly all actives have a fitted effect of over 75% in size
# Settings: G9a H3K9 monomethylation, AlphaScreen, 2 h; series mostly up to 59 µM; activity, negative = inhibition: at the top concentration
# In short: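 Compounds were preincubated with 20 nM G9a for 15 min, after which biotinylated H3K9 peptide (500 nM) and SAM (20 uM) started a 2 h room-temperature reaction. Monomethylated product was quantified by antibody-based AlphaScreen chemiluminescence.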
# % is set by controls: 0 for no effect and ±100 for the full control effect; potency is the fitted concentration of half-maximal effect.
SMILES,"activity, negative = inhibition",Potency
CCN(CC)S(=O)(=O)c1cc(C(=O)Nc2ccccn2)ccc1C,-27.2% [at 12.7 µM] (inactive),–
CC(C(=O)N1CCc2ccccc21)N(C)CC(=O)Nc1ccc(F)cc1 (stereo not drawn),13.8% [at 12.7 µM] (inactive),–
COc1ccc2[nH]c(=O)c(-c3noc(-c4ccc(F)cc4)n3)cc2c1,-36.9% [at 12.7 µM] (inactive),–
Cc1ccccc1C(OCC(O)CN1CCCCC1CCO)c1ccccc1 (stereo not drawn),-22.8% [at 102 µM] (inactive),–
COc1cccc(NC(=O)C(=O)NCC(c2ccc3c(c2)OCO3)N2CCN(C)CC2)c1 (stereo not drawn),6.98% (inactive),–
COc1ccccc1N1CC(C(=O)Nc2nnc(SCC(=O)NCC3CCCO3)s2)CC1=O (stereo not drawn),–,31.6 µM (active)
CCCc1nc2c(C)cc(-c3nc4ccccc4n3C)cc2n1Cc1ccc(-c2ccccc2C(=O)O)cc1,-43.4% [at 2.33 µM] (inactive),4.47 µM (active)
Cc1cccc(NC(=O)Cn2nc(-c3ccc(Cl)cc3)c3ccccc3c2=O)c1,27.7% (inactive),–
CC(C)N(Cc1nnc(-c2ccc(Cl)cc2)o1)C(=O)C1=COCCO1,-1.89% [at 102 µM] (inactive),–
COc1cc(OC)c(NC(=O)N2CC3CCCN3c3ccccc32)cc1Cl (stereo not drawn),–,8.91 µM (active)
CCOc1ccc(N(CC)C(=O)c2cc3c(=O)oc4ccccc4c3s2)cc1,10.3% (inactive),–
CCOc1ccc(CN2CCN(Cc3ccc(C)o3)CC2CCO)cc1 (stereo not drawn),–,70.8 µM (active)
CCOc1ccc(CNC(=O)c2ccc3nc(CC)c(CC)nc3c2)cc1OC,-2.75% (inactive),–
COc1ccc(CNc2nc(-c3ccccc3)nn2C(=O)c2ccccc2OC)cc1,17% (inactive),–
Cc1nc(C)c(C(=O)Nc2ccc(C)c(F)c2)o1,20.5% [at 12.7 µM] (inactive),–
COc1ccc(C)cc1NC(=O)CSc1ccc(Cl)cc1,68% (inactive),–
CCOC(=O)CSC1=C(C#N)C(c2ccco2)C(C(=O)OCc2ccccc2)=C(C)N1 (stereo not drawn),-12% (inactive),–
CCc1noc(C)c1C(=O)Nc1nc2ccc(OC)cc2s1,-2.24% [at 12.7 µM] (inactive),–
Cc1ccc2oc3c(c(=O)c2c1)C(c1ccc([N+](=O)[O-])cc1)N(CCCN1CCOCC1)C3=O (stereo not drawn),-4.28% (inactive),–
COc1ccc(Cn2c(C(=O)O)c(CNCCc3cccs3)c3ccc(OC)cc32)cc1,6.08% (inactive),–
COc1ccc2c(C)cc(SCC(=O)NCC3CCCO3)nc2c1 (stereo not drawn),17.7% [at 2.33 µM] (inactive),–
CCOC(=O)C1CCC(CN(Cc2ccc(OC)cc2)S(=O)(=O)c2ccc(F)c(C(=O)Nc3cc(C)ccc3C)c2)CC1 (stereo not drawn),1.59% (inactive),–
O=C(Nc1ccc(Oc2ccccc2)cc1)C1CCN(S(=O)(=O)c2ccc(Cl)cc2)CC1,4.44% (inactive),–
COc1ccc(N=Nc2c(-c3ccc(OC)cc3)[nH]oc2=O)cc1,–,39.8 µM (active)
CCOc1ccc(N(C)S(=O)(=O)c2cc(-c3cnc(C)o3)ccc2OC)cc1,4.14% (inactive),–
O=C(NCC#CCSc1nnc(-c2cccc3ccccc23)o1)c1cccs1,–,3.16 µM (active)
CCOC(=O)N1CCN(C(=O)c2ccc(S(=O)(=O)c3ccc(C)cc3)c(NC(C)=O)c2)CC1,29.4% [at 0.501 µM] (inactive),–
